The text below walks through data of PubChem BioAssay AID2405 (Southern Research Specialized Biocontainment Screening …, 2010).

Each structure is given as a SMILES string. The source made the active and inactive calls. The rule behind the calls is not given here.

The assay is described as follows: RSV cytopathic effect inhibition in HEp-2 – cell-based, probe candidates (AID 2405). Conditions: HEp-2 cells, active compounds read high; at 100 µM unless noted. On the technique in general: Cytopathic effects are the visible damage that an infection or toxin causes in cultured cells.
On to `O=C(Nc1nc(-c2ccc(Cl)cc2)cs1)c1ccc(Cl)cc1`, for which the maximum inhibition is 2.44% (inactive).

As to `O=C(CSc1nc2ccccc2c(=O)n1-c1ccc(F)cc1)Nc1ccc2c(c1)CCC2`, the maximum inhibition was 2.76% (inactive).

With `CCOC(=O)C1(Cc2ccccc2C(F)(F)F)CCN(C2CCN(C(C)C)CC2)CC1`, the maximum inhibition is 0.09% [at 0.2 µM] (inactive).

Consider `Cc1cc(OC(=O)c2c(F)cccc2F)n(Cc2ccccc2)n1`, for which the maximum inhibition was 0.49% [at 3.13 µM] (inactive).

For `O=C(CSc1nc2ccccc2c(=O)n1-c1ccc(F)cc1)Nc1cccc2ccccc12`, the maximum inhibition was 16.6% (inactive).

As for `COc1ccc(-c2csc(N(Cc3ccccc3)C(=O)c3ccccc3Cl)n2)cc1`, the maximum inhibition was 10.1% [at 25 µM] (inactive).

Consider `O=c1c2c(F)cccc2nc2n1CCC2`, for which the maximum inhibition was 2.17% [at 0.39 µM] (inactive).

For `Cc1cccc2c(=O)n3c(nc12)CCC3`, the maximum inhibition was 1.55% [at 0.2 µM] (inactive).

In the case of `O=C(CSc1nc2ccccc2c(=O)n1-c1ccc(Cl)cc1)Nc1ccc2c(c1)CCC2`, the maximum inhibition was 11.5% [at 25 µM] (inactive).

For `COc1ccc(NC(=O)CSc2nc3ccccc3c(=O)n2-c2ccc(F)cc2)cc1`, the maximum inhibition was 18.6% (inactive).

Consider `CC(=O)Nc1ccc2nc3n(c(=O)c2c1)CCC3`, for which the maximum inhibition is 1.57% [at 50 µM] (inactive).

With `COc1ccc(-c2csc(NC(=O)c3ccc(Cl)cc3)n2)cc1`, the maximum inhibition was 0.97% [at 25 µM] (inactive).

Take `COc1ccc(-c2csc(NC(=O)c3ccccc3F)n2)cc1`: the maximum inhibition was 1.37% (inactive).

`OC1c2cc(Br)ccc2N=C2CCCCN21` (configuration not stated): the maximum inhibition is 6.83% (inactive).

Turning to `Cc1cccc2c(=O)n(-c3ccccc3)c(SCC(=O)Nc3ccc4c(c3)CCC4)nc12`, the maximum inhibition is 5.23% [at 12.5 µM] (inactive).

As for `CC1CCCC(C)N1CCCNC(=O)c1cc2c(s1)-c1ccccc1OC2` (configuration not stated), the maximum inhibition was 0.79% [at 0.78 µM] (inactive).

Take `O=C(CSc1nc2ccccc2c(=O)n1-c1ccc(F)cc1)Nc1ccc2c(c1)OCCO2`: the maximum inhibition is 15% [at 50 µM] (inactive).

Consider `O=C(Nc1nc(-c2ccccc2)cs1)c1ccccc1Cl`, for which the maximum inhibition is 45.7% [at 12.5 µM] (inactive).

As to `COc1cccc2c(=O)n(-c3ccccc3)c(SCC(=O)Nc3ccc4c(c3)CCC4)nc12`, the maximum inhibition was 21.8% (inactive).

`c1ccc2c(c1)CN1CCCC1=N2`: the maximum inhibition is 1.32% [at 6.25 µM] (inactive).

As for `CC1(O)c2cc(Br)ccc2N=C2CCCN21` (configuration not stated), the maximum inhibition is 2.76% (inactive).

For the molecule `O=c1c2cc(Cl)cc(Cl)c2nc2n1CCC2`, the maximum inhibition is 5.87% (inactive).

Turning to `CC1CC(C)CN(C(=O)CSc2nc3ccccc3c(=O)n2-c2ccc(F)cc2)C1` (configuration not stated), the maximum inhibition was 2.13% (inactive).

For `Cc1cccc2c1-c1sc(C(=O)NCCCN3CCC(C)CC3)cc1CO2`, the maximum inhibition was 0.67% [at 0.2 µM] (inactive).

In the case of `COc1ccc(-c2csc(N(CCCN(C)C)C(=O)c3ccccc3C)n2)cc1`, the maximum inhibition was 0.96% [at 0.2 µM] (inactive).

Take `Brc1ccc2c(c1)CN1CCCC1=N2`: the maximum inhibition was 25.2% [at 50 µM] (inactive).

For the molecule `O=C(Nc1nc(-c2ccc(Cl)cc2)cs1)c1ccc(I)cc1`, the maximum inhibition is 1.55% [at 25 µM] (inactive).
